Results on one sequence are retold here after article PMC7862700, “An all-to-all approach to the identification of sequence-specific readers for epigenetic DNA modifications on cytosine”.

What all share (assay): DAPPL (digital affinity profiling via proximity ligation, sequencing); 10 mM Tris-HCl pH 7.5, 50 mM NaCl, 1 mM DTT, 4% glycerol, room temperature, 30 min; GST-TFs on glutathione beads, 16-mer random dsDNA library, 0.1% formaldehyde crosslink after washing; high values mean tight binding
One assay concerns the target T1, FEV (Homo sapiens, UniProt Q99581 1-238).
T1 sequence: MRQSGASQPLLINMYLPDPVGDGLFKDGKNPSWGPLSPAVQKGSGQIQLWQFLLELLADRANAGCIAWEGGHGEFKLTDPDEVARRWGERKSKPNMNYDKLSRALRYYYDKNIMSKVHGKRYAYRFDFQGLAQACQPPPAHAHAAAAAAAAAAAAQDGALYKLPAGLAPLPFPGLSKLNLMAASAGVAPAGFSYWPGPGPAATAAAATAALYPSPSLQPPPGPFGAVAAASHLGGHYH
As to conditions: protein: recombinant; tags: N-terminal GST; dsDNA, one strand shown. In a few lines:
(§1)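 Pools were built from human transcription factors expressed in yeast as GST fusions, captured on glutathione beads and DNA-barcoded, along with a tag-only sample. Incubation with 200 nmole of a 16-mer random double-stranded DNA library lasted 30 min at room temperature in Tris/NaCl/DTT/glycerol buffer, and was followed by washing, 0.1% formaldehyde crosslinking, proximity ligation, PCR amplification and Illumina NextSeq500 sequencing. Binding signal is the quotient of each hexamer's read frequency for a factor and its frequency for the tag-only sample.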

A further assay addresses ETV5 (Homo sapiens, UniProt P41161 1-510). As to conditions: protein: recombinant; tags: N-terminal GST; dsDNA, one strand shown. In a few lines: as §1
The target in the next assay is HSF1 (Homo sapiens, UniProt Q00613 1-529). Conditions: protein: recombinant; tags: N-terminal GST; chain copies: 3; dsDNA, one strand shown. In a few lines:
as §1

The target in the next assay is T2, SPIC (Homo sapiens, UniProt Q8N5J4 1-248).
T2 sequence: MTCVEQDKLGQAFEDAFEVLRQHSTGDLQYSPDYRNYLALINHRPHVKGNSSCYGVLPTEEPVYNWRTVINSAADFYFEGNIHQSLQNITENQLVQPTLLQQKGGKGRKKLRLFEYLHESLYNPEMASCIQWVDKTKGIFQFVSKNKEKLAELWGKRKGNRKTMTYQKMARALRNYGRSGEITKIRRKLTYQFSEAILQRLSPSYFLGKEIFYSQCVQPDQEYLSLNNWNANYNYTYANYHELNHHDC
As to conditions: protein: recombinant; tags: N-terminal GST; dsDNA, one strand shown. In outline:
as §1

A further assay has as its target ELF4 (Homo sapiens, UniProt Q99607 1-663). Conditions: protein: recombinant; tags: N-terminal GST; dsDNA, one strand shown. In a few lines:
as §1

The next assay addresses T3, ELK4 (Homo sapiens, UniProt P28324-2 1-405).
T3 sequence: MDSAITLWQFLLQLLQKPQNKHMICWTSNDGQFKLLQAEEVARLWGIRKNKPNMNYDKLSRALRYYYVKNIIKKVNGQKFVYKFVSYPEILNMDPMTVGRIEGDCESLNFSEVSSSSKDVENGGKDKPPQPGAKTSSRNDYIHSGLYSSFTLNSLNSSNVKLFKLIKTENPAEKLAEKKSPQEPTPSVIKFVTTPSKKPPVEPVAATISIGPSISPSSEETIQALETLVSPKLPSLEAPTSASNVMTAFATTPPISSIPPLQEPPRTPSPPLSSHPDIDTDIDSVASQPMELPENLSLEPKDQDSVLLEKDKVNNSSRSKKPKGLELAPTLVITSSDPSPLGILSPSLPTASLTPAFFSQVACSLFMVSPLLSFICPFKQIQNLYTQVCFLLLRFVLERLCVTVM
As to conditions: protein: recombinant; tags: N-terminal GST; dsDNA, one strand shown. In outline: as §1

A further assay has as its target T4, ETV2 (Homo sapiens, UniProt O00321 1-342).
T4 sequence: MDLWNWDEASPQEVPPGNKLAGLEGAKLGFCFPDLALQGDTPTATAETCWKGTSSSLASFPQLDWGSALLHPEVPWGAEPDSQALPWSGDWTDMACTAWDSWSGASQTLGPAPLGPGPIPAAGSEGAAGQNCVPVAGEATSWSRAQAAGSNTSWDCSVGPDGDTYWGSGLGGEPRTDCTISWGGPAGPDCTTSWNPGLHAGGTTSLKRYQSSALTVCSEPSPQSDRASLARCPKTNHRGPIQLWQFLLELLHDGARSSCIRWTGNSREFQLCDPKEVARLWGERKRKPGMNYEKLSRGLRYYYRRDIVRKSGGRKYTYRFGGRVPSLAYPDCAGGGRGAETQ
As to conditions: protein: recombinant; tags: N-terminal GST; dsDNA, one strand shown. In outline: as §1

Another assay has as its target T5, ELF3 (Homo sapiens, UniProt P78545 1-371).
T5 sequence: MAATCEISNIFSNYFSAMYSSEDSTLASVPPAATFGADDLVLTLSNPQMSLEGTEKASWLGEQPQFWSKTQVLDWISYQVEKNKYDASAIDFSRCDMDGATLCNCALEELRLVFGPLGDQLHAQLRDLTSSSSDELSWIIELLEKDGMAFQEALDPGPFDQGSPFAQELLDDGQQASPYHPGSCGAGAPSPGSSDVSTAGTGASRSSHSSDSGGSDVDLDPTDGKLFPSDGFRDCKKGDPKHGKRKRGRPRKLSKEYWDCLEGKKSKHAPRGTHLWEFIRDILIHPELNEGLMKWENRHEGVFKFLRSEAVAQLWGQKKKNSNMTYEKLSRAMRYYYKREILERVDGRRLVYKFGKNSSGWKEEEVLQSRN
Conditions: protein: recombinant; tags: N-terminal GST; dsDNA, one strand shown. In a few lines: as §1

In a further assay the target is CRX (Homo sapiens, UniProt O43186 1-299). As to conditions: protein: recombinant; tags: N-terminal GST; dsDNA, one strand shown. In outline:
as §1

A further assay has as its target ETV1 (Homo sapiens, UniProt P50549 1-477). As to conditions: protein: recombinant; tags: N-terminal GST; dsDNA, one strand shown. In outline: as §1
The target in another assay is T6, ERF (Homo sapiens, UniProt P50548 1-548).
T6 sequence: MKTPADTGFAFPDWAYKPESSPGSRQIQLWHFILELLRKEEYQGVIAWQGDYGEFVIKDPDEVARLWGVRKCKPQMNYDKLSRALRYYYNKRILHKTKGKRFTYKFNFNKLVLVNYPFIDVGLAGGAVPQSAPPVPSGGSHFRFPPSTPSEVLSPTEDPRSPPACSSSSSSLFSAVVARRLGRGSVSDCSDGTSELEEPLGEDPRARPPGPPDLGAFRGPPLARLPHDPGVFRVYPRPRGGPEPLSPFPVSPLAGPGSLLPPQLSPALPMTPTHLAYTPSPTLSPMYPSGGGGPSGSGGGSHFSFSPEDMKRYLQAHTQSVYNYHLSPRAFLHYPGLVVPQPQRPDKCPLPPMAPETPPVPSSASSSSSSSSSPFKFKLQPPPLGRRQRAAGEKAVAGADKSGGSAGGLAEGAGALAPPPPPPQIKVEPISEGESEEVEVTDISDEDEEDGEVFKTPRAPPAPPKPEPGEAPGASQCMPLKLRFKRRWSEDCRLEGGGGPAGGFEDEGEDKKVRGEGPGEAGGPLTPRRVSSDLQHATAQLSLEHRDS
As to conditions: protein: recombinant; tags: N-terminal GST; dsDNA, one strand shown. In outline:
as §1

A further assay deals with T7, ETV3L (Homo sapiens, UniProt Q6ZN32 1-361).
T7 sequence: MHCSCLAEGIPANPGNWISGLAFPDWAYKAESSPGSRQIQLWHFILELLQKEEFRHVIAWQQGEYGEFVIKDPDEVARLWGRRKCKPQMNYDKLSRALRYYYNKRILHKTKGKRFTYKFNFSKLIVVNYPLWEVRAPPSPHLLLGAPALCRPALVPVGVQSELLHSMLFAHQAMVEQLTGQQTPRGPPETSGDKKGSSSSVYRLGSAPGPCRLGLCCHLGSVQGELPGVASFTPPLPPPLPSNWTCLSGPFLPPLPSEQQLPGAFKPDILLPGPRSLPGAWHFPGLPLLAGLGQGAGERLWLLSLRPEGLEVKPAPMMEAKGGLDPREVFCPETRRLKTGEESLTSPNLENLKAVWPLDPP
As to conditions: protein: recombinant; tags: N-terminal GST; dsDNA, one strand shown. In a few lines: as §1

The target of another assay is T8, ETS2 (Homo sapiens, UniProt P15036 1-469).
T8 sequence: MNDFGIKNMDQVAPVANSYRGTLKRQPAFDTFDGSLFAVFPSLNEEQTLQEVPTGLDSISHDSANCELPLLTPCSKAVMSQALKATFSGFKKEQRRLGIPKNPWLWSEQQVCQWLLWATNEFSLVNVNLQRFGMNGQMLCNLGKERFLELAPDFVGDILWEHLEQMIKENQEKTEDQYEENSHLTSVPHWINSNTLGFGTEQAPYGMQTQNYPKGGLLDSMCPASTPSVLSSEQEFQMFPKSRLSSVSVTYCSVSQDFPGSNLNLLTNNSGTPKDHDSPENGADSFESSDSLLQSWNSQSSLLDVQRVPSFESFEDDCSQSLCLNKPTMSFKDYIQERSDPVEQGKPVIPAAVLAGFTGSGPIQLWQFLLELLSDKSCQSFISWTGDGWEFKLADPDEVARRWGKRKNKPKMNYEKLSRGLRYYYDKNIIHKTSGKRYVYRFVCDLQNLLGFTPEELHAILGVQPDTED
As to conditions: protein: recombinant; tags: N-terminal GST; dsDNA, one strand shown. In a few lines:
as §1

For another assay, the target named is T9, SPDEF (Homo sapiens, UniProt O95238 1-335).
T9 sequence: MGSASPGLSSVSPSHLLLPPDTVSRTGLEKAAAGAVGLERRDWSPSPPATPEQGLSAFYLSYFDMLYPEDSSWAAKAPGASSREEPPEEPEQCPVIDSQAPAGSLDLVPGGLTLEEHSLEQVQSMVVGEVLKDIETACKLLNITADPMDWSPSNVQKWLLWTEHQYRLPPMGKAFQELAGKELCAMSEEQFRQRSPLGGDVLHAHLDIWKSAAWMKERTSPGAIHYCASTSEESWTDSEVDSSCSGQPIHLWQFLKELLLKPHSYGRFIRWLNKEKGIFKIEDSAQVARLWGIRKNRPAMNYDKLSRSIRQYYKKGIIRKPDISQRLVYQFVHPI
Conditions: protein: recombinant; tags: N-terminal GST; dsDNA, one strand shown. In outline:
as §1

In the next assay the target is T10, ETV7 (Homo sapiens, UniProt Q9Y603 1-341).
T10 sequence: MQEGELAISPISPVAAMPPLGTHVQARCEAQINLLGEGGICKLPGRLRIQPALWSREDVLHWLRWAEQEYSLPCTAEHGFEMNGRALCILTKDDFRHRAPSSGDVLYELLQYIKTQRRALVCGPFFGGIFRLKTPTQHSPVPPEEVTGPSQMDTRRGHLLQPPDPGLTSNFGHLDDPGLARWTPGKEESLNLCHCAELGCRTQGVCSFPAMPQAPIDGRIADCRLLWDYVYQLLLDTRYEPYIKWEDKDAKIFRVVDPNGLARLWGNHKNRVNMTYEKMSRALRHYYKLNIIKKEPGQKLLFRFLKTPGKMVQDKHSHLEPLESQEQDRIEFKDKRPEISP
Conditions: protein: recombinant; tags: N-terminal GST; dsDNA, one strand shown. In a few lines: as §1

The target of a further assay is T11, ELF5 (Homo sapiens, UniProt Q9UKW6-2 1-255).
T11 sequence: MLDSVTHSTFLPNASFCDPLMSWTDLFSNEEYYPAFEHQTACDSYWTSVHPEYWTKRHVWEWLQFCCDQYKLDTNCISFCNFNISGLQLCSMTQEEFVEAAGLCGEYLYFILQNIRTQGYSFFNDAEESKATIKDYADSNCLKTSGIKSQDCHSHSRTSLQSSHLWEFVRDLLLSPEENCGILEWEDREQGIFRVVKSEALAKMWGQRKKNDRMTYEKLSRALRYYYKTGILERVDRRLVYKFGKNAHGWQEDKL
Conditions: protein: recombinant; tags: N-terminal GST; dsDNA, one strand shown. In outline: as §1

The target of the next assay is T12, ETV3 (Homo sapiens, UniProt P41162-2 1-143).
T12 sequence: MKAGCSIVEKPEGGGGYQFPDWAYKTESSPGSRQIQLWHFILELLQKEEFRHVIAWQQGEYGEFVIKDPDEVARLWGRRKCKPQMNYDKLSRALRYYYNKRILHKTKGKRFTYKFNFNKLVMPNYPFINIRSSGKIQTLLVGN
As to conditions: protein: recombinant; tags: N-terminal GST; dsDNA, one strand shown. In a few lines:
as §1

Another assay deals with ETV6 (Homo sapiens, UniProt P41212 1-452). As to conditions: protein: recombinant; tags: N-terminal GST; dsDNA, one strand shown. In a few lines: as §1
Chain of ETV6 (P41212 whole entry): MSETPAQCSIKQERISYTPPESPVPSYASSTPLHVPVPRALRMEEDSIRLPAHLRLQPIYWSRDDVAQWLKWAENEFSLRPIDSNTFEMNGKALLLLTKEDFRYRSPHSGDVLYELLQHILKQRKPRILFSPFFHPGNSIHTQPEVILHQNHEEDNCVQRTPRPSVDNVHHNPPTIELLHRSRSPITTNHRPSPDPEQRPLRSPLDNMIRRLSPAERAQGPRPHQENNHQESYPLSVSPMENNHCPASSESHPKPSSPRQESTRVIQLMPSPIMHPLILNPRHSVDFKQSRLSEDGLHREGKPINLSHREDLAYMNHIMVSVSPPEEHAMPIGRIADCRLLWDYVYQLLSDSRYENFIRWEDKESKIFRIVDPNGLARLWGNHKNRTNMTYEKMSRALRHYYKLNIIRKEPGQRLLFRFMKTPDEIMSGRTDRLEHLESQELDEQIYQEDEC

Chain of HSF1 (Q00613 whole entry): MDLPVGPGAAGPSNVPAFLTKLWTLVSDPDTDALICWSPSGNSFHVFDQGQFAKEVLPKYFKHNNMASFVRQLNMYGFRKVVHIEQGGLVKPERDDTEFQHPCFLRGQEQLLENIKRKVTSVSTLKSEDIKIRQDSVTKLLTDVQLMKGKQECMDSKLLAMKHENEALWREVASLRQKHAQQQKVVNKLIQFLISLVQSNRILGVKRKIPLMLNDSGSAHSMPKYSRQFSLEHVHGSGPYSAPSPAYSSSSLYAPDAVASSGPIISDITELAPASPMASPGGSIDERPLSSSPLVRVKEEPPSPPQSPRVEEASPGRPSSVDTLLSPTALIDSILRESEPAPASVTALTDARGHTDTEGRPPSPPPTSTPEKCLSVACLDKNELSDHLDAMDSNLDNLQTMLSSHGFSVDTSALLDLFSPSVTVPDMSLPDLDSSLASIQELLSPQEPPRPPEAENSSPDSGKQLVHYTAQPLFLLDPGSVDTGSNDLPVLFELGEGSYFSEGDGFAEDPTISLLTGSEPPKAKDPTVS
Chain of CRX (O43186 whole entry): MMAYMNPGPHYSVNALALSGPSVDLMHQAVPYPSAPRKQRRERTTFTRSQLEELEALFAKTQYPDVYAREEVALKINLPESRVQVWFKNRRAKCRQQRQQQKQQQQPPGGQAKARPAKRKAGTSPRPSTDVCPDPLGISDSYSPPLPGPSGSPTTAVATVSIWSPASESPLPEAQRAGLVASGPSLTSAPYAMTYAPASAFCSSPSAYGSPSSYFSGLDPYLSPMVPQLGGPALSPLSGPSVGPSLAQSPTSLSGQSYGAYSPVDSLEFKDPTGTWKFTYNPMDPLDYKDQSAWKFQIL
Chain of ETV5 (P41161 whole entry): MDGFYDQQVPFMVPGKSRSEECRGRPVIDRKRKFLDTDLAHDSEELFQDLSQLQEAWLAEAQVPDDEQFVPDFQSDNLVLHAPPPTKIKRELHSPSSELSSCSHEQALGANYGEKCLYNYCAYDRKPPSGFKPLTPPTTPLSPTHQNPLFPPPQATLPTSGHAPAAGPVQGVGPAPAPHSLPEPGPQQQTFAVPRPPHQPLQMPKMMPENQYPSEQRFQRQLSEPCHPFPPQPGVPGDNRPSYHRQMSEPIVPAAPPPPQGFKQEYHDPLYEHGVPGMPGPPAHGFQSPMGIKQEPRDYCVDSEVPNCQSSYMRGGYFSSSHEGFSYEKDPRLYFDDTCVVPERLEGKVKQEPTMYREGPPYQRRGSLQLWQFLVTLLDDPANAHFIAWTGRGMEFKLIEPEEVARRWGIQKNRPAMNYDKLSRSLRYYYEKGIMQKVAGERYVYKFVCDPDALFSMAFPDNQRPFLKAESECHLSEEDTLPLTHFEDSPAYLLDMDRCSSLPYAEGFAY
Chain of ETV1 (P50549 whole entry): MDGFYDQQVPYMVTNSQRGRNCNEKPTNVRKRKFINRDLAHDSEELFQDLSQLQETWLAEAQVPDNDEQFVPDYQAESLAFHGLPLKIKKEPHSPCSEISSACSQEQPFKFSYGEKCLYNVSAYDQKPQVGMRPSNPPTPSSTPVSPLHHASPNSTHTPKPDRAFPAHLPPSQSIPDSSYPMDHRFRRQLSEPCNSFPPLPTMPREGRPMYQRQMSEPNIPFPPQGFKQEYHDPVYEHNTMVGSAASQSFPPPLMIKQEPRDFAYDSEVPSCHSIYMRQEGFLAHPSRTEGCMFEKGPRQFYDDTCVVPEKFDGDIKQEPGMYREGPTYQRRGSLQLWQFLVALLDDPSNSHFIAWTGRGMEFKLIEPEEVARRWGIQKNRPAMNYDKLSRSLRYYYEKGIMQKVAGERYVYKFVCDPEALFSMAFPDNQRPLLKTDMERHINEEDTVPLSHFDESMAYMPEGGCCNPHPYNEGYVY
Chain of ELF4 (Q99607 whole entry): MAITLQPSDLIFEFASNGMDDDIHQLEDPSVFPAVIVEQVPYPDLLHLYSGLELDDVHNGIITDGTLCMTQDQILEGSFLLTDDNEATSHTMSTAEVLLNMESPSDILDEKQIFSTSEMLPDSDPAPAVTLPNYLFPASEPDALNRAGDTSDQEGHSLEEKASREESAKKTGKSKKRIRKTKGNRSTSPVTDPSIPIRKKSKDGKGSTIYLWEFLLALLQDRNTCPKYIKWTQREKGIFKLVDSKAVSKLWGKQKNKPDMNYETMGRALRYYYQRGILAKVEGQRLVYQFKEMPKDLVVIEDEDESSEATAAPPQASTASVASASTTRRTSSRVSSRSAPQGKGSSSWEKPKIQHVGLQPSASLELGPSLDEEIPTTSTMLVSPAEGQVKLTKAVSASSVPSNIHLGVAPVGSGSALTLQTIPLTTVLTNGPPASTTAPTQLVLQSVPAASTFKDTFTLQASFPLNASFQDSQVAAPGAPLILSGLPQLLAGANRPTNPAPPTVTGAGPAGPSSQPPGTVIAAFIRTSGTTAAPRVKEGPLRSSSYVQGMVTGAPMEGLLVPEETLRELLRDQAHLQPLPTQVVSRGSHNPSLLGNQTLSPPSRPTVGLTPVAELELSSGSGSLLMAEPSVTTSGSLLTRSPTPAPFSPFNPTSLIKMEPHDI

Take TACCAA: the binding signal was 1.14 fold enrichment (6-mer frequency, TF over GST control) in the assay with FEV; 1.13 fold enrichment (6-mer frequency, TF over GST control) with ETV5; 1.14 fold enrichment (6-mer frequency, TF over GST control) in the assay with HSF1; 1.01 fold enrichment (6-mer frequency, TF over GST control) in the assay with SPIC; 1.2 fold enrichment (6-mer frequency, TF over GST control) in the assay with ELF4; 1.23 fold enrichment (6-mer frequency, TF over GST control) with ELK4. Further, the binding signal with ETV2 is 1.09 fold enrichment (6-mer frequency, TF over GST control); in the assay with ELF3, 1.05 fold enrichment (6-mer frequency, TF over GST control); in the assay with CRX it was 1.25 fold enrichment (6-mer frequency, TF over GST control); in the assay with ETV1, 1.11 fold enrichment (6-mer frequency, TF over GST control); with ERF, 1.14 fold enrichment (6-mer frequency, TF over GST control); in the assay with ETV3L, 1.08 fold enrichment (6-mer frequency, TF over GST control). For the same sequence, the binding signal was 1.18 fold enrichment (6-mer frequency, TF over GST control) in the assay with ETS2; 1.17 fold enrichment (6-mer frequency, TF over GST control) with SPDEF; 1.13 fold enrichment (6-mer frequency, TF over GST control) with ETV7; 1.09 fold enrichment (6-mer frequency, TF over GST control) with ELF5; 1.13 fold enrichment (6-mer frequency, TF over GST control) with ETV3; 1.17 fold enrichment (6-mer frequency, TF over GST control) in the assay with ETV6.
